# Source: PubChem BioAssay AID652018 (The Scripps Research Institute Molecular Screening Center, 2013)
# Activity calls are given as the source filed them.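 How the source made its calls: active means at least 50% inhibition of LYPLA1 or LYPLA2 at 300 nM, with no off-target enzyme hit at any dose; inactive means under 50% inhibition on both enzymes, or any off-target hit.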
# Tested on: Anti-Targets
# Experiment: LYPLA1/LYPLA2 inhibition and anti-target count – cell lysate, competitive ABPP, HEK293T proteome, set 2, selectivity assay for LYPLA1 inhibitor project, late-stage follow-up (AID 652018)
# Settings: competitive ABPP FP-PEG-Rh gel; anti-targets hit, at 10 µM
Compound,anti-target count,outcome
O=C(CN1CCN(C(=O)n2nc(Br)nc2Br)CC1)Nc1cc(C(F)(F)F)ccc1Cl,0,inactive
COc1ccc(N2CCN(C(=O)n3ncc(-c4ccc(OC(F)(F)F)cc4)n3)CC2)cc1,0,inactive
COc1ccc(N2CCN(C(=O)n3ncc(C(O)(c4ccccc4)c4ccccc4)n3)CC2)cc1,1,active
O=C(CN1CCN(C(=O)n2nc(Br)c(Br)n2)CC1)Nc1cc(C(F)(F)F)ccc1Cl,0,inactive
COc1ccc(N2CCN(C(=O)n3ccnn3)CC2)cc1,0,inactive
COc1ccc(N2CCN(C(=O)n3nc(Br)nc3Br)CC2)cc1,0,inactive
O=C(CN1CCN(C(=O)n2ncc(-c3ccc(Br)cc3)n2)CC1)Nc1cc(C(F)(F)F)ccc1Cl,0,inactive
COc1ccc(N2CCN(C(=O)n3nc(Br)c(Br)n3)CC2)cc1,2,active
COc1ccc(N2CCN(C(=O)n3cc(-c4ccc(OC(F)(F)F)cc4)nn3)CC2)cc1,0,inactive
O=C(CN1CCN(C(=O)n2cncn2)CC1)Nc1cc(C(F)(F)F)ccc1Cl,0,inactive
O=C(CN1CCN(C(=O)n2cc(C(O)(c3ccccc3)c3ccccc3)nn2)CC1)Nc1cc(C(F)(F)F)ccc1Cl,0,inactive
O=C(N1CCN(c2ccc(Cl)c(Cl)c2)CC1)n1ncc(C(O)(c2ccccc2)c2ccccc2)n1,0,inactive
O=C(CN1CCN(C(=O)n2cc(-c3ccc(OC(F)(F)F)cc3)nn2)CC1)Nc1cc(C(F)(F)F)ccc1Cl,0,inactive
O=C(CN1CCN(C(=O)n2cc(-c3ccc(-c4ccccc4)cc3)nn2)CC1)Nc1cc(C(F)(F)F)ccc1Cl,0,inactive
O=C(CN1CCN(C(=O)n2ncc(-c3ccc(OC(F)(F)F)cc3)n2)CC1)Nc1cc(C(F)(F)F)ccc1Cl,0,inactive
COc1ccc(N2CCN(C(=O)n3cncn3)CC2)cc1,0,inactive
COc1ccc(N2CCN(C(=O)n3nccn3)CC2)cc1,0,inactive
O=C(CN1CCN(C(=O)n2ncc(C(O)(c3ccccc3)c3ccccc3)n2)CC1)Nc1cc(C(F)(F)F)ccc1Cl,1,active
O=C(CN1CCN(C(=O)n2nccn2)CC1)Nc1cc(C(F)(F)F)ccc1Cl,0,inactive
COc1ccc(N2CCN(C(=O)n3cc(C(O)(c4ccccc4)c4ccccc4)nn3)CC2)cc1,2,active
COc1ccc(N2CCN(C(=O)n3ncc(-c4ccccc4)n3)CC2)cc1,0,inactive
O=C(N1CCN(c2ccc(Br)cc2)CC1)n1ncc(C(O)(c2ccccc2)c2ccccc2)n1,0,inactive
O=C(CN1CCN(C(=O)n2ncc(-c3ccc(-c4ccccc4)cc3)n2)CC1)Nc1cc(C(F)(F)F)ccc1Cl,0,inactive
